# Measured values taken from the antibiotic and cytotoxicity screens of Wong et al. (2023).
# The campaign covered roughly 39,000 compounds. About 3,300 (8.5%) were called active. Shown is part of a subset that was picked to be rich in actives.
# System: HepG2
# Assay: cytotoxicity call (relative viability < 0.9)
# Conditions: 10 µM
row,SMILES,cytotoxicity call
1,C[C@H]1CN([C@@H](C)CO)C(=O)c2cc(NC(=O)Cc3ccccc3)ccc2O[C@@H]1CN(C)S(=O)(=O)c1cn(C)cn1,inactive
2,C[C@@H]1CN([C@@H](C)CO)C(=O)c2cc(NC(=O)Nc3ccc(F)cc3)ccc2O[C@@H]1CN(C)Cc1ccc(C(F)(F)F)cc1,active
3,Cc1cc(C(=O)N2CCNC(=O)C2(C)C)no1,inactive
4,C[C@@H]1CN([C@H](C)CO)C(=O)c2cc(NC(=O)Nc3ccc4c(c3)OCO4)ccc2O[C@@H](C)CCCCO[C@@H]1CN(C)S(=O)(=O)c1ccccc1,inactive
5,Cc1cc2nc3c(=O)[nH]c(=O)nc-3n(C[C@@H](O)[C@@H](O)[C@@H](O)CO)c2cc1C,inactive
6,C[C@@H]1CN([C@H](C)CO)C(=O)Cc2cc(NS(=O)(=O)c3ccccc3)ccc2O[C@H]1CN(C)Cc1ccc(Cl)c(Cl)c1,active
7,C[C@H](CO)N1C[C@H](C)[C@H](CN(C)C(=O)Nc2ccc(C(F)(F)F)cc2)OCCCC[C@H](C)Oc2ccc(NS(=O)(=O)c3ccccc3)cc2C1=O,inactive
8,COc1ccc(CN(C)C[C@@H]2OCCCC[C@@H](C)Oc3ccc(NC(=O)c4ccncc4)cc3C(=O)N([C@@H](C)CO)C[C@H]2C)cc1,inactive
9,C[C@H]1CCCCO[C@H](CN(C)C(=O)c2ccccc2)[C@@H](C)CN([C@@H](C)CO)C(=O)c2cc(NC(=O)NC3CCCCC3)ccc2O1,inactive
10,COc1ccc(NC(=O)Nc2ccc3c(c2)C(=O)N([C@@H](C)CO)C[C@@H](C)[C@@H](CN(C)Cc2ccccc2)OCCCC[C@@H](C)O3)cc1,active
11,C[C@@H]1CN([C@@H](C)CO)C(=O)CCCn2nncc2CO[C@H]1CN(C)C(=O)Nc1ccc2c(c1)OCO2,inactive
12,C[C@H]1[C@H]2[C@H](Cc3ccccc3)NC(=O)[C@]23C(=O)N[C@H](Cc2ccccc2)C(=O)N2CCC[C@H]2C(=O)NC/C=C\C/C=C/[C@@H]3[C@@H]2O[C@]12C,inactive
13,C[C@@H]1CCCCO[C@@H](CN(C)C(=O)Nc2cccc3ccccc23)[C@H](C)CN([C@H](C)CO)C(=O)c2cc(N(C)C)ccc2O1,inactive
14,COc1ccc(C#Cc2ccc3c(c2)[C@]2(C(=O)N3)[C@H](c3ccccc3OCCO)N3[C@H](c4ccccc4)[C@H](c4ccccc4)OC(=O)[C@H]3[C@@H]2C(=O)NC[C@H](O)c2ccccc2)cc1,active
15,C[C@@H]1CN([C@H](C)CO)C(=O)c2cccc(NC(=O)Nc3ccc(F)cc3)c2O[C@@H]1CN(C)Cc1ccc(Cl)c(Cl)c1,inactive
16,Cl.O=C(c1ccc(OCCN2CCCCC2)cc1)c1c(-c2ccc(O)cc2)sc2cc(O)ccc12,active
17,Cc1noc(C)c1NC(=O)N(C)C[C@@H]1OCCCC[C@@H](C)Oc2ccc(NC(=O)NC3CCCCC3)cc2C(=O)N([C@H](C)CO)C[C@@H]1C,inactive
18,C[C@@H]1CN([C@H](C)CO)C(=O)c2cc(NC(=O)Nc3ccc(F)cc3)ccc2O[C@@H](C)CCCCO[C@@H]1CN(C)CC1CCCCC1,active
19,C[C@@H]1CN([C@@H](C)CO)C(=O)c2cc(NS(=O)(=O)c3ccc(Cl)cc3)ccc2O[C@@H](C)CCCCO[C@@H]1CN(C)Cc1ccc2c(c1)OCO2,inactive
20,COc1ccc(NC(=O)N(C)C[C@H]2OCCCC[C@H](C)Oc3ccc(NC(=O)c4ccccc4)cc3C(=O)N([C@H](C)CO)C[C@@H]2C)cc1,inactive
21,C[C@H](CO)N1C[C@H](C)[C@H](CN(C)Cc2ccc(C(F)(F)F)cc2)Oc2ccc(NC(=O)Nc3cccc4ccccc34)cc2CC1=O,inactive
22,C[C@H]1CN([C@@H](C)CO)C(=O)c2cccc(NC(=O)NC3CCCCC3)c2O[C@H]1CN(C)C(=O)Nc1ccc(C(F)(F)F)cc1,active
23,Cc1cccc(N[C@H]2CS(=O)(=O)C[C@@H]2O)c1,inactive

row,SMILES,cytotoxicity call
1,NCCn1cccn1,inactive
2,CCCCCCCCCCCCCCCC(=O)OCC(NC(=O)C(Cl)Cl)C(O)c1ccc([N+](=O)[O-])cc1 (centres undefined),inactive
3,CNCCCN1c2ccccc2CCc2ccccc21.Cl,active
4,C[C@@H]1CN([C@@H](C)CO)C(=O)Cc2cc(NC(=O)Nc3ccc(C(F)(F)F)cc3)ccc2O[C@@H]1CN(C)C(=O)Nc1ccccc1,active
5,C[C@@H]1CN([C@H](C)CO)C(=O)Cc2cc(NC(=O)CCC(F)(F)F)ccc2O[C@H]1CN(C)S(=O)(=O)c1cccs1,inactive
6,CS(=O)(=O)Nc1ccc2c(c1)[C@H]1C[C@@H](CC(=O)NCC3CC3)O[C@H](CO)[C@H]1O2,inactive
7,C[C@@H]1CN([C@@H](C)CO)C(=O)CCCn2nncc2CO[C@@H]1CN(C)S(=O)(=O)c1ccc(C#N)cc1,inactive
8,O=c1[nH]snc1N1CCCCC1,inactive
9,COc1ccc2c3c([nH]c2c1)[C@H](CO)N(C[C@]13CCN(CCc2ccccc2)CC1)C(=O)CN1CCOCC1,inactive
10,C[C@H]1CN([C@@H](C)CO)C(=O)c2cccc(NC(=O)Nc3cccc4ccccc34)c2O[C@@H]1CN(C)S(=O)(=O)c1ccc(F)cc1,active
11,C[C@@H]1CCCCO[C@H](CN(C)CC2CCCCC2)[C@H](C)CN([C@@H](C)CO)C(=O)c2cc(NC(=O)c3ccncc3)ccc2O1,inactive
12,O=C(Cn1cnnn1)NS(=O)(=O)c1ccccc1,inactive
13,O=C1[N-]C(=O)C(c2ccccc2)(c2ccccc2)N1.[Na+],inactive
14,Cc1noc(C)c1NC(=O)N(C)C[C@@H]1Oc2c(NC(=O)C3CC3)cccc2C(=O)N([C@H](C)CO)C[C@H]1C,inactive
15,C[C@H](CO)N1C[C@H](C)[C@@H](CN(C)S(=O)(=O)c2cn(C)cn2)Oc2c(NC(=O)Cc3ccccc3)cccc2C1=O,inactive
16,NC(=O)c1cn([C@@H]2O[C@H](CO)[C@@H](O)[C@H]2O)c2ncnc(N)c2c1=O,inactive
17,C[C@H](CO)N1C[C@H](C)[C@H](CN(C)Cc2ccc3c(c2)OCO3)OCCCC[C@H](C)Oc2ccc(NC(=O)c3ccccc3)cc2C1=O,inactive
18,C[C@H](CO)N1C[C@H](C)[C@@H](CN(C)Cc2ccc(Oc3ccccc3)cc2)Oc2ccc(NC(=O)Nc3ccccc3)cc2CC1=O,inactive
19,C[C@H]1CCCCO[C@@H](CN(C)Cc2ccc(C(F)(F)F)cc2)[C@@H](C)CN([C@@H](C)CO)C(=O)c2cc(NC(=O)CCCN(C)C)ccc2O1,inactive
20,C[C@@H]1CN([C@H](C)CO)C(=O)c2cccc(NS(C)(=O)=O)c2O[C@@H]1CN(C)S(=O)(=O)c1cccs1,inactive
21,C[C@H]1CN([C@@H](C)CO)C(=O)c2cc(NC(=O)Cn3cnnn3)ccc2O[C@H]1CN(C)S(C)(=O)=O,inactive
22,C[C@@H]1CCCCO[C@H](CN(C)CC2CCCCC2)[C@H](C)CN([C@@H](C)CO)C(=O)c2cc(NC(=O)Nc3ccc(C(F)(F)F)cc3)ccc2O1,active
23,COC[C@H]1CCCNC1,inactive

row,SMILES,cytotoxicity call
1,C[C@H](CO)N1C[C@H](C)[C@@H](CN(C)Cc2ccc(-c3ccccc3)cc2)Oc2ccc(NC(=O)Cc3ccccc3)cc2C1=O,inactive
2,COc1ccc(NC(=O)N(C)C[C@H]2Oc3ccc(NC(=O)Nc4ccc(C(F)(F)F)cc4)cc3CC(=O)N([C@@H](C)CO)C[C@H]2C)cc1,active
3,c1ccc2c(-c3cn[nH]c3)ccnc2c1,inactive
4,O=C(C[C@H]1CC[C@H]2[C@@H](COC[C@@H](O)CN2S(=O)(=O)c2cccc(F)c2)O1)NCc1ccncn1,inactive
5,CNS(=O)(=O)c1ccc(C)cc1,inactive
6,C[N+](C)(C)CCCCCC[N+](C)(C)C.[Br-].[Br-],inactive
7,CC(C)NC(=O)N(C)C[C@H]1OCc2cn(nn2)CCCC(=O)N([C@@H](C)CO)C[C@H]1C,inactive
8,C[C@H]1CN([C@@H](C)CO)C(=O)Cc2cc(NC(=O)Nc3ccc4c(c3)OCO4)ccc2O[C@H]1CN(C)Cc1ccc(Cl)c(Cl)c1,active
9,C[C@@H]1CN([C@@H](C)CO)C(=O)Cc2cc(NC(=O)Nc3ccc(F)cc3)ccc2O[C@H]1CN(C)C(=O)Nc1ccc(C(F)(F)F)cc1,inactive
10,COCC(=O)Nc1ccc2c(c1)C(=O)N(C)C[C@@H](OC)[C@H](C)CN(C(=O)Cc1ccccn1)[C@@H](C)CO2,inactive
11,COc1ccc(COC[C@]23N=C4SCc5ccccc5CN4[C@H](c4ccccc4O2)[C@H]3CO[Si](C)(C)C(C)(C)C)cc1,inactive
12,C[C@H]1CCCCO[C@H](CN(C)Cc2ccc(C(F)(F)F)cc2)[C@@H](C)CN([C@@H](C)CO)C(=O)c2cc(NS(=O)(=O)c3ccc(Cl)cc3)ccc2O1,inactive
13,C[C@@H]1CCCCO[C@H](CN(C)Cc2ccc3c(c2)OCO3)[C@@H](C)CN([C@@H](C)CO)C(=O)c2cc(NC(=O)Nc3ccccc3)ccc2O1,inactive
14,O=C(N[C@@H]1C=C[C@H](CC(=O)N2CCOCC2)O[C@@H]1CO)c1ccccn1,inactive
15,C[C@@H]1CCCCO[C@@H](CN(C)Cc2ccc(Cl)c(Cl)c2)[C@@H](C)CN([C@H](C)CO)C(=O)c2cc(NS(=O)(=O)c3cccs3)ccc2O1,inactive
16,Cc1noc(C)c1S(=O)(=O)NC(C)C,inactive
17,COc1ccc(CN(C)C[C@H]2OCCCC[C@H](C)Oc3ccc(NC(=O)Nc4cccc5ccccc45)cc3C(=O)N([C@H](C)CO)C[C@@H]2C)cc1,inactive
18,C[C@H]1CN([C@@H](C)CO)C(=O)c2cc(NC(=O)Nc3cccc4ccccc34)ccc2O[C@H]1CN(C)C(=O)Nc1cccc2ccccc12,inactive
19,C[C@H](CO)N1C[C@H](C)[C@H](CN(C)Cc2ccncc2)Oc2c(NC(=O)c3cnccn3)cccc2C1=O,inactive
20,C[C@@H]1CCCCO[C@@H](CN(C)Cc2ccncc2)[C@H](C)CN([C@H](C)CO)C(=O)c2cc(NC(=O)Nc3ccccc3)ccc2O1,inactive
21,O=C(O)c1n[nH]c2c1CCCC2,inactive
22,Cc1noc(C)c1S(=O)(=O)Nc1ccc2c(c1)CC(=O)N([C@@H](C)CO)C[C@@H](C)[C@H](CN(C)Cc1ccc3c(c1)OCO3)O2,inactive
23,C[C@@H]1CCCCO[C@@H](CN(C)Cc2ccccc2)[C@@H](C)CN([C@H](C)CO)C(=O)c2cc(NC(=O)CCCCCC(=O)Nc3ccccc3N)ccc2O1,inactive
